Shown are actives, neighbours in structure and some others; about 4.2% of the full set was active somewhere.
Mtb FBA inh – inhibitors of M. tuberculosis fructose-bisphosphate aldolase | 360,000 compounds, 2.3% hits | AID 588726 | inhibition, % at 1 µM | P9WQA3 | purified M. tuberculosis FBA, fluorescence read-out
Mtb betalactam – beta-lactam sensitization of Mtb H37Rv; M. tuberculosis H37Rv growth with meropenem, percent inhibition; 330,000 compounds, 0.27% hits; inhibition, % at 25 µM; call rule not given here;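 also: growth measured after seven days incubation then overnight dye step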
CCHFV vOTU inh – blocks the CCHF virus ovarian tumor domain protease | CCHFV vOTU protease, Pep-AMC fluorescence | inhibition, % at 11.5 µM | 370,000 compounds, 0.55% hits; in the data active = inhibition above about 30%
RecA splice inh – blocks M. tuberculosis RecA intein splicing | AID 2221 | inhibition, % (test concentration not listed) | cell-free RecA intein splicing, fluorescence | 290,000 compounds, 0.75% hits | P9WHJ3; in the data active = inhibition above about 30%
GDH-TPI counter-1 – GDH-TPI coupled enzyme inhibition counter-screen. 360,000 compounds, 1.2% hits. GDH-TPI coupled enzyme counterscreen, NADH absorbance. AID 588335. inhibition, % at 4.8 µM; in the data active = inhibition above about 30%
Mtb FBA confirm – Mtb FBA inhibition, confirmed. shares compounds with Mtb FBA inh. purified M. tuberculosis FBA, fluorescence read-out. inhibition, % at 1 µM. 5,600 compounds, 78% hits
GDH-TPI counter-2 – inhibits GDH-TPI coupling enzymes, flagging Mtb FBA hits; shares compounds with Mtb FBA inh; GDH-TPI coupled enzyme counterscreen, fluorescence; inhibition, % at 1 µM; 5,600 compounds, 81% hits; in the data active = inhibition above about 10%
GDH-TPI DR – GDH-TPI dose response counter-screen for Mtb FBA; IC50, µM; shares compounds with Mtb FBA inh; AID 652145; 170 compounds, 79% hits; GDH-TPI coupled enzyme assay, fluorescence, artifact counterscreen; call rule not given here
A number is an active result; 0 = inactive; - = no result given; + = active, no number. Rule as the data show it, unless noted: active = inhibition above about 27%; inactive = the rest.

SMILES	Mtb FBA inh	Mtb betalactam	CCHFV vOTU inh	RecA splice inh	GDH-TPI counter-1	Mtb FBA confirm	GDH-TPI counter-2	others
CCn1ccnc1CN(C)Cc1cn[nH]c1-c1ccc(F)cc1F	90.5	0	0	0	0	0	0
C=CCN(C(=O)[C@@H](C)[C@@H](O)c1ccc(C(C)=O)cc1)c1ccccc1	-	-	0	-	-	-	-
CC(C)[C@H](NC(=O)c1ccccc1)C(=O)N1CCC[C@H]1C(=O)NCc1ccccc1	-	-	0	-	-	-	-
Cc1ccc2nc(-c3ccc(NC(=O)CN4C(=O)c5ccccc5C4=O)cc3)sc2c1	34	0	0	0	0	0	0
COC(=O)C1=C(C)N(Cc2ccccc2C(F)(F)F)C(=NCc2ccccc2)NC1c1cccc(C(F)(F)F)c1 (stereo unspecified)	-	-	0	-	-	-	-
CN(C)CCCNC(=S)NCCNc1nc2cc3c(cc2cc1C#N)OCO3	70	0	0	0	0	65	47
NC(=O)c1ncn([C@@H]2O[C@H](C(=O)N3CCCN(Cc4ccccc4F)CC3)[C@@H](O)[C@H]2O)n1	-	-	0	-	-	-	-
CC(=O)N1CC2(NC(=O)c3ccccc3N2)c2ccccc21 (stereo unspecified)	80	0	0	0	0	+	188
CCC(=O)Nc1c(S(=O)(=O)c2ccc(C)cc2)c2nc3ccccc3nc2n1C(C)c1ccccc1 (stereo unspecified)	58	0	0	0	0	50	30
CCn1c(COc2ccccc2)nnc1SCC(=O)Nc1ccc(S(=O)(=O)Nc2cc(C)nc(C)n2)cc1	-	-	0	-	-	-	-
O=C(CC1CCCC1)N1CC[C@H]2[C@H](CCCN2Cc2ccccc2)C1	-	-	0	-	-	-	-
CCOC(=O)c1sc(=S)n(Cc2ccccc2)c1C	0	0	0	0	0	-	-
O=C(O)c1cc(C2CC2)nn1-c1ccccc1	0	0	0	0	0	-	-
COc1cccc(C(=O)N2CCN(c3ccc(N4CCOCC4)nn3)CC2)c1	29	0	0	0	0	0	0
CN(Cc1ccccc1)C(=O)COC(=O)c1ccc(Cl)cc1N	49.7	0	0	0	0	101.3	90.3
N#Cc1cc(-c2ccccc2)c[nH]c1=O	58.2	0	0	0	0	93.6	88.9
CCN(CC(=O)NCc1ccc(F)cc1)C(=O)/C=C/c1cc(OC)ccc1OC	45	-	0	0	0	+	194
COCCSc1ncccc1-c1nc2ccccc2[nH]1	-	-	0	-	-	-	-
CCCn1c(-c2cccs2)nc2c1c(=O)[nH]c(=O)n2Cc1ccccc1	33	0	0	0	0	131	102
COCc1[nH]nc2c1C(c1sccc1C)C(C#N)=C(N)O2 (stereo unspecified)	0	0	0	0	0	-	-
O=C(NCC1CC1)c1ccc2c3n(nc2c1)-c1ccc(Cl)cc1CO3	0	0	0	0	0	-	-
COC(=O)CNC(=O)CSc1nc2sccc2c(=O)n1-c1ccccc1	0	0	0	0	0	-	-
COc1ccc(-c2ccc(C(=O)NCc3ccc(F)c(F)c3)c3occc23)c(C)c1	0	-	0	-	0	-	-
COc1ccc(CC(=O)NCC(=O)N/N=C/c2sccc2C)cc1	0	0	0	0	0	-	-
CCOC(=O)c1cn(Cc2ccc(Cl)cc2Cl)c2cc(C)nn2c1=O	29	0	0	0	0	72	59
SMILES	Mtb FBA inh	Mtb betalactam	CCHFV vOTU inh	RecA splice inh	GDH-TPI counter-1	Mtb FBA confirm	GDH-TPI counter-2	others
COc1c(C)cc(C(=O)C2CCCN(C(=O)c3snnc3C)C2)cc1C (stereo unspecified)	0	0	0	0	0	-	-
COc1ccc(C(=O)C2CCCN(Cc3cnc(C)s3)C2)cc1OC (stereo unspecified)	0	0	0	0	0	-	-
CCCc1cc(=O)oc2cc(C)cc(OCC(=O)Nc3ccc(CN4CCOCC4)cc3)c12	43	0	0	0	0	0	0
C[C@@H]1CN(c2ccc(N3CCNC[C@H]3C)cc2C#N)CCN1Cc1ccccc1	-	-	0	-	-	-	-
CN(CCC#N)C(=O)COC(=O)c1ccccc1OCc1ccccc1Cl	0	0	0	0	0	-	-
CCOC(=O)N1CCN(C(=O)C[C@@H]2C(=O)N3CCCC4=C3[C@@]2(C(=O)OC)CCCC4)CC1	-	-	0	-	-	-	-
CNc1ccc(-c2cc(OC)ccc2OC)cn1	97.6	-	0	-	0	+	155.1
O=C(O)CCC(=O)NN1C(=O)c2ccccc2NC1c1ccc(F)cc1 (stereo unspecified)	40.0	0	0	0	0	126.6	95.1
Nc1c(C(O)(C(F)(F)F)C(F)(F)F)ccc2ccccc12	28	-	0	0	0	0	11
O=C(c1ccc2nc3ccccc3c(=O)n2c1)N1CCN(Cc2ccc3c(c2)OCO3)CC1	69	0	0	0	0	0	0

Compound activity from PubChem.
